Compound activity from PubChem.
An excerpt weighted towards active compounds, which were near 6.8% of everything screened.
A340 absorber: absorbance at 340 nm; compound absorbance at 340 nm, fold over control; fold change at 10 µM; 65,000 tested, under 10 active; AID 708;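 active = at 10 µM dose, initial 340 nm absorbance at least 2 fold that of control wells; inactive = change under 2 fold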;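 note: initial absorbance extrapolated from kinetic A340 decline of NADH oxidation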
DPM-DC inhibit: blocks S. pneumoniae diphosphomevalonate decarboxylase; purified DPM-DC, PK/LDH coupled NADH fluorescence; calls only at 10 µM; 65,000 compounds, 0.49% hits;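 active = the 320 compounds with the highest percent inhibition in the single-dose primary screen, excluding strongly autofluorescent ones, cut at about 32% in these data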;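 note: kinetic rate of NADH fluorescence loss reporting ADP formed by the decarboxylase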
NADH enzymes: inhibitors of enzymes used to reach an NAD/NADH endpoint | coupled PK/LDH NADH assays, four targets | IC50, µM (top dose mostly 10 µM), for the others: at the top dose inhibition | 65,000 compounds, 0.02% hits | AID 774;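 active = single-dose screening hits from any of four coupled enzyme assays that gave an IC50 when retested across doses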;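 note: the DPM-DC format reads NADH fluorescence rather than 340 nm absorbance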
MK inhibit: blocks S. pneumoniae mevalonate kinase | purified MK, PK/LDH-coupled NADH absorbance 340 nm | inhibition, % at 10 µM | 65,000 compounds, 0.48% hits | AID 555;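 active = ranked among the strongest by inhibition in the single 10 µM screen, a fixed top-ranked set picked for dose follow-up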
Autofluor 339: intrinsic fluorescence of library compounds, ex339/em460 – biochemical, MLSMR library, data from DPM-DC assay, artefact control, profiling panel; 65,000 compounds, 5.5% hits; fluorescence fold increase at 10 µM; AID 709; compound autofluorescence, ex339/em460 nm, NADH buffer; hits give high values; 1 = no-compound wells, NADH background;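 active = at 10 µM, mean starting fluorescence two-fold or more over control wells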;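 note: signal is the first read of a kinetic run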
Spn PMK inh: S. pneumoniae PMK inhibition; 65,000 compounds, 0.49% hits; inhibition, % at 10 µM; AID 539; purified PMK, PK/LDH-coupled NADH absorbance 340 nm;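 active = top-ranked compounds by inhibition in the single 10 µM screen, taking a fixed number of the strongest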;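 note: 0% = full reaction with DMSO carrier and 100% = background rate without enzyme reaction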
Numbers without * were called inactive; i = inactive; . = not tested or not shown; + = active, no number; [ ] = dose if it differs, or a comment.

SMILES | A340 absorber | DPM-DC inhibit | NADH enzymes | MK inhibit | Autofluor 339 | Spn PMK inh
Cc1ccc(Cn2ccc(NC(=O)c3cc(CC(C)C)on3)n2)cc1 | 1.1 | i | 7% | 4 | 1.3 | 0
Cn1c(C(=O)N2COCC2(C)C)cc2c(=O)n3ccccc3nc21 | 1.1 | . | 9% | 8 | 5* | 10
CN1CC=C2C(C#N)=C(N)C(C#N)(C#N)C(CCc3ccccc3)C2C1 (configuration not stated) | 1 | i | 6% | 3 | 2* | 1
N#Cc1nc(-c2ccc(OCc3ccccc3)cc2)oc1NCCN1CCOCC1 | 1.1 | . | 4% | 7 | 3.9* | 0
Cc1sc2nc(C3CC3)nc(NCCNS(C)(=O)=O)c2c1C | 1 | i | 4% | 4 | 1 | 9
COC(=O)c1ccc(Cn2cnc3c(sc4nc(N5CCOCC5)c5c(c43)CCCC5)c2=O)o1 | 1 | i | 4% | 5 | 1.3 | 6
CN1CCN(C(=O)CSc2nc(-c3cccs3)cc(-c3cccs3)c2C#N)CC1 | 1.1 | i | 6% | 7 | 2.8* | 0
Cc1ccc(-c2noc(CCC(=O)NCCN3CCOCC3)n2)cc1 | 0.97 | i | 10% | 11 | 0.98 | 14
COc1ccccc1-c1nc(C#N)c(N2CCC(Cc3ccccc3)CC2)o1 | 1 | . | 12% | 12 | 3.9* | 11
Cn1c2ccccc2c2ncn(Cc3ccco3)c(=O)c21 | 1.1 | i | 11% | 8 | 2.9* | 10
CCn1c(SCC(=O)Nc2ccc3c(c2)OCO3)nnc1-c1ccccc1O | 0.99 | i | 3% | 11 | 1.1 | 13
Cc1c2c(n3c(nc4ccccc43)c1C#N)N(Cc1cccnc1)CC2 | 1.1 | . | 4% | 0 | 5* | 7
CCOC(=O)C1=C(C)NC(C)=C(C(=O)OC)C1c1cccc([N+](=O)[O-])c1 (configuration not stated) | 0.99 | i | 3% | 4 | 0.98 | 1
Cc1ccnc(N2C(=O)OC(C)(C)C2(C)O)c1 (configuration not stated) | 1 | i | 6% | 6 | 1.1 | 12
COC(=O)c1oc2ccc(OC)cc2c1N | 1 | i | 8% | 2 | 2.6* | 20
C=CCOC(=O)C1=C(C)NC(SCC(=O)NC(=O)OCC)=C(C#N)C1c1cccnc1 (configuration not stated) | 1.1 | i | 14% | 3 | 3.1* | 7
CC(C)c1nc(N2CCOCC2)c(C#N)c2c1CCC2 | 1 | i | 5% | 8 | 2* | 3
c1ccc2[nH]c(-c3cscn3)nc2c1 | 0.97 | i | 2% | 4 | 0.99 | 3
CC(C)CCOc1ccc(C(=O)CCNC(C)C(=O)O)cc1 (configuration not stated) | 0.99 | i | 6% | 4 | 1.1 | 13
CCCC(=O)Nc1ncnc2c1ncn2[C@@H]1O[C@@H]2COP(=O)(O)O[C@H]2[C@H]1OC(=O)CCC | 0.99 | i | 1% | 4 | 1 | 6
COc1cc2c(cc1OC)C(c1ccc3c(c1)OCO3)C1=C(CC(C)(C)CC1=O)N2 (configuration not stated) | 1.1 | . | 11% | 5 | 4.9* | 17
CC1=C(C(=O)OCc2ccccc2)C(c2ccco2)C2=C(CC(C)(C)CC2=O)N1 (configuration not stated) | 1.1 | i | 8% | 1 | 1.5 | 10
COc1ccc(OC)c(C(C)NC=O)c1 (configuration not stated) | 0.98 | i | 5% | 6 | 1 | 5
CC1CCCN(S(=O)(=O)c2cccc(-c3cn4cccnc4n3)c2)C1 (configuration not stated) | 1.1 | . | 13% | 14 | 3.6* | 11
CC1(C)Oc2ccc3ccc(=O)oc3c2-c2cn[nH]c21 | 1.1 | i | 3% | 0 | 1.4 | 6
SMILES | A340 absorber | DPM-DC inhibit | NADH enzymes | MK inhibit | Autofluor 339 | Spn PMK inh
COc1ccc(CCNc2oc(-c3ccccc3OC)nc2C#N)cc1OC | 1 | . | 15% | 14 | 3.9* | 15
O=C(COC(=O)c1cc(-c2ccco2)nc2ccccc12)NCc1ccc2c(c1)OCO2 | 1 | . | 2% | 9 | 2.1* | 0
Cc1cc(N2CCCN(C)CC2)nc2cc(Cl)ccc12 | 1.1 | i | 1% | 0 | 1.6 | 1
CC(NC(=O)Cc1cccs1)C(c1cccs1)N1CCN(c2ccccc2F)CC1 (configuration not stated) | 1 | i | 7% | 5 | 1.1 | 15
O=C(Cc1coc(-c2ccc(F)cc2)n1)N1CCOCC1 | 1 | i | 11% | 0 | 1 | 32*
COc1ccc2oc(-c3ccccc3)c(C(N)=O)c2c1 | 1.1 | . | 2% | 4 | 2.1* | 0
Fc1ccc2c(Cl)c(-c3nnc(-c4cccs4)o3)sc2c1 | 1.1 | . | 8% | 1 | 3.6* | 14
COc1ccc(-c2c3c(=O)n(C)c(=O)n(C)c3cn2-c2ccccc2)cc1 | 1 | . | 12% | 8 | 3.8* | 16
CCOc1ccc(OCC)c(NC(=O)C2CCCN(c3nc(C)cc(C)n3)C2)c1 (configuration not stated) | 0.98 | i | 3% | 1 | 1 | 8
CCCCCn1c(SCC#N)nc2cc(C(=O)NCC3CCCO3)ccc2c1=O (configuration not stated) | 1.1 | + | 14% | 0 | 0.72 | 6
CC1(C)CC(=O)C=C(Nc2ccc(S(N)(=O)=O)cc2)C1 | 1.2 | i | 5% | 5 | 1 | 0
CCOCCCn1cnc2c(c1=O)c1nc3ccccc3nc1n2-c1ccccc1 | 1.1 | i | 11% | 8 | 3* | 13
Cn1c(C(=O)NCC2CCCO2)cc2c(=O)n3ccccc3nc21 (configuration not stated) | 1.1 | . | 9% | 9 | 5* | 9
O=C(c1cccc(C(=O)N2CCN(c3ccccc3F)CC2)n1)N1CCN(c2ccccc2F)CC1 | 1 | i | 7% | 7 | 1.1 | 14
CCOC(=O)c1cc2c(=O)n3cc(C)ccc3nc2n(Cc2cccnc2)c1=N | 1 | . | 2% | 3 | 2.1* | 0
Cc1cc(NCCCN2CCOCC2)n2ncc(-c3ccc(Cl)cc3)c2n1 | 1 | . | 12% | 13 | 3.9* | 10
CCOC(=O)c1cnn2c1[nH]c(=O)c1ccccc12 | 1 | . | 6% | 6 | 2.3* | 6
CN(Cc1ccccc1)c1oc(-c2ccco2)nc1C#N | 1 | . | 17% | 16 | 3.9* | 17
COc1ccccc1C1C(C(=O)c2sc(C)nc2C)=C(O)C(=O)N1CCN1CCOCC1 (configuration not stated) | 1.1 | i | 7% | 10 | 1 | 11
CC(C)Sc1nc(-c2cccs2)nc2c1c(=O)n(C)c(=O)n2C | 1.1 | i | 9% | 8 | 1.4 | 14
COC(=O)C1=C(C)N(c2ccc(Cl)c(Cl)c2)C(=O)C1 | 1.1 | i | 0% | 0 | 1.1 | 0
O=c1cc(Cn2ccnc2)c2cc3c(cc2o1)CCC3 | 1 | i | 12% | 10 | 2.2* | 13
CCOc1ccccc1C(=O)Nc1ccc2nc(N3CCN(c4ncccn4)CC3)cc(C)c2c1 | 1.1 | . | 7% | 4 | 2.2* | 9
O=c1c2[nH]c3cccc(Cl)c3c2ncn1CCN1CCCCC1 | 1 | i | 4% | 9 | 1.6 | 4
COc1ccc(S(=O)(=O)N(CC(=O)N2CCCC2)Cc2ccccc2)cc1 | 1.1 | i | 0% | 0 | 1.1 | 0
